Tests used:
Experiment in all cases: log2 ratio of Biotin-Ahx-Ub-VS probe labelling (fragment/DMSO); higher = less target engagement (more negative = stronger competition), active = hit call of the paper (q ≤ 0.05, log2 ratio ≤ -1)
Settings in all cases: compound concentration: 200 uM; treatment time: 3 h
USP42 = biological target: T1, USP42 (UniProt Q9H9J4)
T1 sequence (whole entry): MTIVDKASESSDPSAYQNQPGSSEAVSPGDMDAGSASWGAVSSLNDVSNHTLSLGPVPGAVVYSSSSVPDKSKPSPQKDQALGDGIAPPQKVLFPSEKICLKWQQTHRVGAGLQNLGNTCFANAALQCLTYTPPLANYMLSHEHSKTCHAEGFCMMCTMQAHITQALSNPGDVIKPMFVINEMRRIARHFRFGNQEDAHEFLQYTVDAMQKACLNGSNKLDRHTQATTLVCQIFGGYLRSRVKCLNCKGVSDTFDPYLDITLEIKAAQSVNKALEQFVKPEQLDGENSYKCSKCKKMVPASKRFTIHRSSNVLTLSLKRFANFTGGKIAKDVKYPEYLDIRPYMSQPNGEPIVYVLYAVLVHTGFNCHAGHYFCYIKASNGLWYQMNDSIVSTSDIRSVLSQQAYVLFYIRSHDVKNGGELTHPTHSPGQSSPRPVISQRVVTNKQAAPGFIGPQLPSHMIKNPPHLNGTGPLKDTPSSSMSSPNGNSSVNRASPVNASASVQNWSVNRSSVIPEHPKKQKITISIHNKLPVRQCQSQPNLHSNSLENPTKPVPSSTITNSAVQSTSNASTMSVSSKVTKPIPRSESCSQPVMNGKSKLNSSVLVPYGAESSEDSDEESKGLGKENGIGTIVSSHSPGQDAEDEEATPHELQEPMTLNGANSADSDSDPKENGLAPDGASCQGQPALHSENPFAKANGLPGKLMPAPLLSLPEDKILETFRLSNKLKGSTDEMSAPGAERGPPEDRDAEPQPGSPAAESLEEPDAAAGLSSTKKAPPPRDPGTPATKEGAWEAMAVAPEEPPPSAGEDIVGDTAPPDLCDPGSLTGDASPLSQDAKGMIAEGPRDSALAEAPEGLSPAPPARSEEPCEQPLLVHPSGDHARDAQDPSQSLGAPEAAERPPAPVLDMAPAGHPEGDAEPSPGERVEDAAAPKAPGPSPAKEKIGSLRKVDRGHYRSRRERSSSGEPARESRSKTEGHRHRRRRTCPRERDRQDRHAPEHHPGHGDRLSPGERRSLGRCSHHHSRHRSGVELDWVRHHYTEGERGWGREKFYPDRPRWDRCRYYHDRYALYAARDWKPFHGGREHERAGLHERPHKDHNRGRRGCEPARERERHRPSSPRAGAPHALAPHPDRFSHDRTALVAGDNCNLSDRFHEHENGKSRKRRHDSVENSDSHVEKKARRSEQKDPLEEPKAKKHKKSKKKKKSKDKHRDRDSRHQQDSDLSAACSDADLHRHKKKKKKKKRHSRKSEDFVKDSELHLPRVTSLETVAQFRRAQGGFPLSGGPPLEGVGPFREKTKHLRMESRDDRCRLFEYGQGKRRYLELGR
How it was run: (§1)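 In triplicate, 495 µg of HEK293T lysate per sample was incubated with fragment at 200 µM or vehicle for 3 h. Biotin-Ahx-Ub-VS was then added to 0.5 µM final for 1 h, and labelled DUBs were captured with NeutrAvidin, digested with LysC and trypsin, and measured by diaPASEF LC-MS/MS. Data are average log2 fragment/vehicle ratios by unpaired t-test from global-median-normalised Spectronaut label-free quantities, restricted to proteins with ≥2 unique peptides.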

USP46 = USP46 (UniProt P62068)
How it was run: as §1

USP47 = biological target: T2, USP47 (UniProt Q96K76)
T2 sequence (whole entry): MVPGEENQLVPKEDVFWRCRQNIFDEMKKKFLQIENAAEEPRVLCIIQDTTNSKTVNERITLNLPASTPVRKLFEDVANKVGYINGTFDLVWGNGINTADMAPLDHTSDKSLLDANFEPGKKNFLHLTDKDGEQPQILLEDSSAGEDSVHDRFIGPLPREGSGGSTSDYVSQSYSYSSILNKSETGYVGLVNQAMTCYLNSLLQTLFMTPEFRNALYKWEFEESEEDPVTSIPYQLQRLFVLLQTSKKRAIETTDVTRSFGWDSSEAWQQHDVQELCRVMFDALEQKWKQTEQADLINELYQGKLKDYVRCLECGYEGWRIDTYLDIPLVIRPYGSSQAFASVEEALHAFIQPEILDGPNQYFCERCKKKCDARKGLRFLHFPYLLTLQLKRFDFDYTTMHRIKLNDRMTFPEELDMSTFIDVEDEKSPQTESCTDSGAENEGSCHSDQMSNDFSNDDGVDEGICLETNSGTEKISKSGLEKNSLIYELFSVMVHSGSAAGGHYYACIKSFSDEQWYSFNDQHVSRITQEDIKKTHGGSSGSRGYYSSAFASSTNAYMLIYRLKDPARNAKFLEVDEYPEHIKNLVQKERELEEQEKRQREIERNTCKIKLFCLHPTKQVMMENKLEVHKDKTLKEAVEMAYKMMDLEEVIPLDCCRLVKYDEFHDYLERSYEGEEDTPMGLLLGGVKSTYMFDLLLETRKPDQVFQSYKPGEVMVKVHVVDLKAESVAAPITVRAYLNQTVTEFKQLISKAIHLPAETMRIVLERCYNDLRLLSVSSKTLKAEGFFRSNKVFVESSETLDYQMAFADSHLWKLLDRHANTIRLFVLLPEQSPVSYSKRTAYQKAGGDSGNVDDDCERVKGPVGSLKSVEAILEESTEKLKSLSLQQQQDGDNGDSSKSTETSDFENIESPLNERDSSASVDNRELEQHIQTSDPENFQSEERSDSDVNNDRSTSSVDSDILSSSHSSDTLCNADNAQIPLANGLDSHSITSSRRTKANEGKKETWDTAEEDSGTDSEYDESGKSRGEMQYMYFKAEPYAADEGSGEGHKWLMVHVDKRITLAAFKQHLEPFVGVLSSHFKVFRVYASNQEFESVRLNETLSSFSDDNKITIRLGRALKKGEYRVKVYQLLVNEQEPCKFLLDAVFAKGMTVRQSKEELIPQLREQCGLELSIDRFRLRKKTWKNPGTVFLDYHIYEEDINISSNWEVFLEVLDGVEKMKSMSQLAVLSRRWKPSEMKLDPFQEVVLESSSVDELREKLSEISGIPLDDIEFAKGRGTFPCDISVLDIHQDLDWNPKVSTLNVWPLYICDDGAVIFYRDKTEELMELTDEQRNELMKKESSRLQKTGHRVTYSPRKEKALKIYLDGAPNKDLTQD
How it was run: as §1

USP48 = biological target: T3, USP48 (UniProt Q86UV5)
T3 sequence (whole entry): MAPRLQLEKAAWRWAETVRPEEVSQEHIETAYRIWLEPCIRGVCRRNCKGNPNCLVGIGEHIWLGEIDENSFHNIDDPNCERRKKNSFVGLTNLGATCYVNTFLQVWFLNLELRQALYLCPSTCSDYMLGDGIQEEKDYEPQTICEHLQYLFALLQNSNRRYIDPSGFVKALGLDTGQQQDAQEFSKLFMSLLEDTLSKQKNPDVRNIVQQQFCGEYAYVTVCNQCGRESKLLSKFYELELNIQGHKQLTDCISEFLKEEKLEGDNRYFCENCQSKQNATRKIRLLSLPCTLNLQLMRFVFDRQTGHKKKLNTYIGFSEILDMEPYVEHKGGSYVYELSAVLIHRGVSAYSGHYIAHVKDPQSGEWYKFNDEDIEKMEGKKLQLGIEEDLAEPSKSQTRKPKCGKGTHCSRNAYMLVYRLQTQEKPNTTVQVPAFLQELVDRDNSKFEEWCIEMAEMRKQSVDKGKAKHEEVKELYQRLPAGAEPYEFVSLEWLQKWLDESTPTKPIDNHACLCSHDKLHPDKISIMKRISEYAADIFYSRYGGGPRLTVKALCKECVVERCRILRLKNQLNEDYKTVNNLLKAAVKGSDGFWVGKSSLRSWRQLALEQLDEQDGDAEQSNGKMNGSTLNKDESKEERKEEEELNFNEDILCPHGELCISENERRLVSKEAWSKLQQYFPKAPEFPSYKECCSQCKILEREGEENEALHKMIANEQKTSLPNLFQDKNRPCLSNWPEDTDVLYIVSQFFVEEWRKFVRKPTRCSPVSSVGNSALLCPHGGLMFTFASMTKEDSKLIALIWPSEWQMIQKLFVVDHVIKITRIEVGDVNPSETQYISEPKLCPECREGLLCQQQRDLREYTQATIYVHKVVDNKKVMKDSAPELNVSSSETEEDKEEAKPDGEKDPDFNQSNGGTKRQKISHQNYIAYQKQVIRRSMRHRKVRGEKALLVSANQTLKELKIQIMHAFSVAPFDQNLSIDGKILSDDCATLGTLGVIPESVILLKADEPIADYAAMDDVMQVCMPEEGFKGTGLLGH
How it was run: as §1

USP5 = biological target: T4, USP5 (UniProt P45974)
T4 sequence (whole entry): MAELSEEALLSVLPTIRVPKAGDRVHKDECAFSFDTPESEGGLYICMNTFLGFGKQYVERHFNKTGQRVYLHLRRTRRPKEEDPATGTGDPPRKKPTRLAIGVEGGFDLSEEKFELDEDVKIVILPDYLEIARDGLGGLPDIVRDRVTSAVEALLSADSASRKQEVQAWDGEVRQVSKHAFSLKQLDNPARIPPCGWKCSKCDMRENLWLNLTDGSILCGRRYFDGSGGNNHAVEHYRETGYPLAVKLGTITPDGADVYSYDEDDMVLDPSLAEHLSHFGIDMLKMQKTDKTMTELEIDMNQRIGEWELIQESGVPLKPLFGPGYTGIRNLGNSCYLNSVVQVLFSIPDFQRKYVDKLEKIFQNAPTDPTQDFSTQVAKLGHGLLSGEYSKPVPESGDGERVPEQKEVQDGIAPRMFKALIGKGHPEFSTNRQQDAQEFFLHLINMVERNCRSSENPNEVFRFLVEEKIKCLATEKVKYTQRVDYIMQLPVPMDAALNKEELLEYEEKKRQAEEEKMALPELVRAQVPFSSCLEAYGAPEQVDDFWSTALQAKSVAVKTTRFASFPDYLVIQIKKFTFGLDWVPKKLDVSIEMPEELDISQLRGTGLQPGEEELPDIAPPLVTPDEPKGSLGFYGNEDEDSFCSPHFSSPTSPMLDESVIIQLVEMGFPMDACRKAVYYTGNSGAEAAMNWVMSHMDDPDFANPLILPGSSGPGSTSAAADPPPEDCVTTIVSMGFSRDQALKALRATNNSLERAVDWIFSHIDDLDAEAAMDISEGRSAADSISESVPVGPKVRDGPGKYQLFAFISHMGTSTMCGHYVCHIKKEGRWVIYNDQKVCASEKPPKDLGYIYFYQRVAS
How it was run: as §1

USP54 = USP54 (UniProt Q70EL1)
How it was run: as §1

USP7 = USP7 (UniProt Q93009)
How it was run: as §1

USP8 = biological target: T5, USP8 (UniProt P40818)
T5 sequence (whole entry): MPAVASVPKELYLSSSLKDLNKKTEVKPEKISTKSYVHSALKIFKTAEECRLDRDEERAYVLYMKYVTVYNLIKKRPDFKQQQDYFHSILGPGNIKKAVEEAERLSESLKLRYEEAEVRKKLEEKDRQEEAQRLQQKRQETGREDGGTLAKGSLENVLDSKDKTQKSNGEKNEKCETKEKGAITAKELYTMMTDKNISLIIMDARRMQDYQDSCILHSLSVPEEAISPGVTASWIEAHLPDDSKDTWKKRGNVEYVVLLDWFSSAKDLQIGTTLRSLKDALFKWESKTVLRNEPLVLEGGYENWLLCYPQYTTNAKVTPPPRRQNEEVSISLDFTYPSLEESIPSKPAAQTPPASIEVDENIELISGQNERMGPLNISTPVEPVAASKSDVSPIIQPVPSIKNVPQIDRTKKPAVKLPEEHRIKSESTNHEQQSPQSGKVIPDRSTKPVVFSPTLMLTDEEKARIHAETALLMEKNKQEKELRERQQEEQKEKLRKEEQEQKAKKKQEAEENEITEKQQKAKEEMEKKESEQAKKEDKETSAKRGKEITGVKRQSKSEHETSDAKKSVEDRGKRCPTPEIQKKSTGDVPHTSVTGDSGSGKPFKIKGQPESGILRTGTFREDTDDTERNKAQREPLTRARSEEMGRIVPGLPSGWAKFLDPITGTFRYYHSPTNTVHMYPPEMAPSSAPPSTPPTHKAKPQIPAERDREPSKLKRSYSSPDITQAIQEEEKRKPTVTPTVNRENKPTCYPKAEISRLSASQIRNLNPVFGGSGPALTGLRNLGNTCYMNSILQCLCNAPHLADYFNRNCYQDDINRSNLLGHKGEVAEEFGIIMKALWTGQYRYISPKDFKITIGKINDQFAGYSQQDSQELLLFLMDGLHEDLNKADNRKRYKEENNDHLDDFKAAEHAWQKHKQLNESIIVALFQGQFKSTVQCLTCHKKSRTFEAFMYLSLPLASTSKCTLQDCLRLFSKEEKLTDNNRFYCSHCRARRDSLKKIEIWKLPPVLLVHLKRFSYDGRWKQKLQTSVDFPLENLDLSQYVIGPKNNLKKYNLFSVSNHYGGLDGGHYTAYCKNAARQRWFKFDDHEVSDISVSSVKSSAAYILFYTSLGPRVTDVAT
How it was run: as §1

USP9X = USP9X (UniProt Q93008)
How it was run: as §1

UniProt O00487 = biological target: UniProt O00487
How it was run: as §1

Measured: log2 ratio of Biotin-Ahx-Ub-VS probe labelling

Chain of USP9X (Q93008 whole entry): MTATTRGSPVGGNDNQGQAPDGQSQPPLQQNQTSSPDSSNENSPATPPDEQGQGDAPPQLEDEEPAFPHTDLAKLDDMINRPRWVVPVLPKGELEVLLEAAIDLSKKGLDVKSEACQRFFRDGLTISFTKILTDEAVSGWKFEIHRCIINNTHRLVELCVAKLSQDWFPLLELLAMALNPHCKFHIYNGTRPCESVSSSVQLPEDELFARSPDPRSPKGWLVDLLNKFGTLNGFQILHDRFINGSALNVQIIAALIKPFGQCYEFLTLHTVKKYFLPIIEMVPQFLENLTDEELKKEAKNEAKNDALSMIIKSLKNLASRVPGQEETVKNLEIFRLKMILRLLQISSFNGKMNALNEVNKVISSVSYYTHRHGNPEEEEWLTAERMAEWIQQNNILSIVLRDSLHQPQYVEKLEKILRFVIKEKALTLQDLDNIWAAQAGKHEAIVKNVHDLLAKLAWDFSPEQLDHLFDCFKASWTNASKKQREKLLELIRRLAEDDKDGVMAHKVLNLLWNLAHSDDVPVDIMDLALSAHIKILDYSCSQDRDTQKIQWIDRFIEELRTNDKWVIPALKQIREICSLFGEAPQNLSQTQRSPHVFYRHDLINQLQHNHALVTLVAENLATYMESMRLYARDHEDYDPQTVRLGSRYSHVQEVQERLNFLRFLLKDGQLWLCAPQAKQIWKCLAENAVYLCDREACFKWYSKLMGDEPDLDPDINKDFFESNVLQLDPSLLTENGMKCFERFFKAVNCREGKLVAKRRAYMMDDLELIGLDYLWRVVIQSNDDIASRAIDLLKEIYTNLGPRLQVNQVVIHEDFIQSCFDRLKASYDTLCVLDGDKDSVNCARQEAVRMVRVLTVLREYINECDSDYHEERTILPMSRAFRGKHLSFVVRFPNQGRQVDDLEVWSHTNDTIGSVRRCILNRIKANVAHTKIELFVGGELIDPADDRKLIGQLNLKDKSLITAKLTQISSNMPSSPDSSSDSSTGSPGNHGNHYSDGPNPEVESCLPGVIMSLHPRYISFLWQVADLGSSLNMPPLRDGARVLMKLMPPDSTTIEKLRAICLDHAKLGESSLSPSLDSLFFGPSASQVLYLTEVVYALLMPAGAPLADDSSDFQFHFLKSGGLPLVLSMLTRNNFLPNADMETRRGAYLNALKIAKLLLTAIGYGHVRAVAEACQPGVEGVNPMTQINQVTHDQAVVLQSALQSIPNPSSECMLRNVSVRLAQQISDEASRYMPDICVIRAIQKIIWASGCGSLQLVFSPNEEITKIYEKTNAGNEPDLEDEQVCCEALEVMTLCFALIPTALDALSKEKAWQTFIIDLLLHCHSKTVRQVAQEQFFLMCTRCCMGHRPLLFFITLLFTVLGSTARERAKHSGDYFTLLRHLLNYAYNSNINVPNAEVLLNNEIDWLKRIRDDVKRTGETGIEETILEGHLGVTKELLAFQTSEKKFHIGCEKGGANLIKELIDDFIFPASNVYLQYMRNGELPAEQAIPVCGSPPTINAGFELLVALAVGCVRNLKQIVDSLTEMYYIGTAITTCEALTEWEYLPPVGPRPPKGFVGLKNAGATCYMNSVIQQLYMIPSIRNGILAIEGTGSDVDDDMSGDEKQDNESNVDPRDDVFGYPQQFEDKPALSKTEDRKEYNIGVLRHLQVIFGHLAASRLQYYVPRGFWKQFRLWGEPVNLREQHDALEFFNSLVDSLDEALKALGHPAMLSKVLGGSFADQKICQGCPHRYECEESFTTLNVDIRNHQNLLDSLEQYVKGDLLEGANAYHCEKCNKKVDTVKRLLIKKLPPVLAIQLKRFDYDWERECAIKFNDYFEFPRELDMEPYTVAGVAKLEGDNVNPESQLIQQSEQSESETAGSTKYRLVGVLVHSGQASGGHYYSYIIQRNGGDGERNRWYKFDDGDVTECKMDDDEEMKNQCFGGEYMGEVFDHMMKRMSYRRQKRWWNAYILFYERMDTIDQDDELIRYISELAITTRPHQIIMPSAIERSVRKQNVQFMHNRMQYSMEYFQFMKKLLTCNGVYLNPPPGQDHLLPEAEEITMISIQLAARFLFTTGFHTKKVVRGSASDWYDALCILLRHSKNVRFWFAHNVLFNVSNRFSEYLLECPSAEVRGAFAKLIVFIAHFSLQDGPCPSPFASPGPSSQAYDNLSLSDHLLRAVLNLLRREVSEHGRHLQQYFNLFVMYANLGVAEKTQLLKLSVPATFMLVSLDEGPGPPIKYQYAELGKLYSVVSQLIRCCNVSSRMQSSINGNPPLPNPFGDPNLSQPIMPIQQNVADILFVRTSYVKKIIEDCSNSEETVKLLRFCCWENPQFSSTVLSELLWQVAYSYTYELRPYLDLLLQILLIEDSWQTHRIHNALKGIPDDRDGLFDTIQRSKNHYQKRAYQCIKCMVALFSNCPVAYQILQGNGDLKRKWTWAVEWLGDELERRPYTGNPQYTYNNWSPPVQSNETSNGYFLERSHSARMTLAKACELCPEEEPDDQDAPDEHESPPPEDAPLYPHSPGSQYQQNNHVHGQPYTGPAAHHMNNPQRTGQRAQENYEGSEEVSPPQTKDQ
Chain of USP46 (P62068 whole entry): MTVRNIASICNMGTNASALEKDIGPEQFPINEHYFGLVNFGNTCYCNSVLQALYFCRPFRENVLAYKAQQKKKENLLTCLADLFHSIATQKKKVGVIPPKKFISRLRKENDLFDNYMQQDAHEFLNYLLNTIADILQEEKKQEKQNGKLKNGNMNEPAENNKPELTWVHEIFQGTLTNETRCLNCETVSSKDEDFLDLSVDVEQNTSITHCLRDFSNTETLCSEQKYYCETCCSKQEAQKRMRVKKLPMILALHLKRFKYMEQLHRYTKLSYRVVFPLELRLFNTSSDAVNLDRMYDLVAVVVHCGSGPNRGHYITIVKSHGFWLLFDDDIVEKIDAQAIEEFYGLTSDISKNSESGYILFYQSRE
Chain of UniProt O00487 (O00487 whole entry): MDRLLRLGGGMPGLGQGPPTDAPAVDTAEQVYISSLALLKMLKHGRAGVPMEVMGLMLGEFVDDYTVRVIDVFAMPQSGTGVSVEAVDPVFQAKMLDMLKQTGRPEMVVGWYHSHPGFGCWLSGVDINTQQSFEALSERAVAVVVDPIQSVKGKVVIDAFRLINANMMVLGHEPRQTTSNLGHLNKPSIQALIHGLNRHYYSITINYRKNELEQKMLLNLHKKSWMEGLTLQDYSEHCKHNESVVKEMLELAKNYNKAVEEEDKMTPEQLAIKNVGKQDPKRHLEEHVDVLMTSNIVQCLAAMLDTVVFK
Chain of USP54 (Q70EL1 whole entry): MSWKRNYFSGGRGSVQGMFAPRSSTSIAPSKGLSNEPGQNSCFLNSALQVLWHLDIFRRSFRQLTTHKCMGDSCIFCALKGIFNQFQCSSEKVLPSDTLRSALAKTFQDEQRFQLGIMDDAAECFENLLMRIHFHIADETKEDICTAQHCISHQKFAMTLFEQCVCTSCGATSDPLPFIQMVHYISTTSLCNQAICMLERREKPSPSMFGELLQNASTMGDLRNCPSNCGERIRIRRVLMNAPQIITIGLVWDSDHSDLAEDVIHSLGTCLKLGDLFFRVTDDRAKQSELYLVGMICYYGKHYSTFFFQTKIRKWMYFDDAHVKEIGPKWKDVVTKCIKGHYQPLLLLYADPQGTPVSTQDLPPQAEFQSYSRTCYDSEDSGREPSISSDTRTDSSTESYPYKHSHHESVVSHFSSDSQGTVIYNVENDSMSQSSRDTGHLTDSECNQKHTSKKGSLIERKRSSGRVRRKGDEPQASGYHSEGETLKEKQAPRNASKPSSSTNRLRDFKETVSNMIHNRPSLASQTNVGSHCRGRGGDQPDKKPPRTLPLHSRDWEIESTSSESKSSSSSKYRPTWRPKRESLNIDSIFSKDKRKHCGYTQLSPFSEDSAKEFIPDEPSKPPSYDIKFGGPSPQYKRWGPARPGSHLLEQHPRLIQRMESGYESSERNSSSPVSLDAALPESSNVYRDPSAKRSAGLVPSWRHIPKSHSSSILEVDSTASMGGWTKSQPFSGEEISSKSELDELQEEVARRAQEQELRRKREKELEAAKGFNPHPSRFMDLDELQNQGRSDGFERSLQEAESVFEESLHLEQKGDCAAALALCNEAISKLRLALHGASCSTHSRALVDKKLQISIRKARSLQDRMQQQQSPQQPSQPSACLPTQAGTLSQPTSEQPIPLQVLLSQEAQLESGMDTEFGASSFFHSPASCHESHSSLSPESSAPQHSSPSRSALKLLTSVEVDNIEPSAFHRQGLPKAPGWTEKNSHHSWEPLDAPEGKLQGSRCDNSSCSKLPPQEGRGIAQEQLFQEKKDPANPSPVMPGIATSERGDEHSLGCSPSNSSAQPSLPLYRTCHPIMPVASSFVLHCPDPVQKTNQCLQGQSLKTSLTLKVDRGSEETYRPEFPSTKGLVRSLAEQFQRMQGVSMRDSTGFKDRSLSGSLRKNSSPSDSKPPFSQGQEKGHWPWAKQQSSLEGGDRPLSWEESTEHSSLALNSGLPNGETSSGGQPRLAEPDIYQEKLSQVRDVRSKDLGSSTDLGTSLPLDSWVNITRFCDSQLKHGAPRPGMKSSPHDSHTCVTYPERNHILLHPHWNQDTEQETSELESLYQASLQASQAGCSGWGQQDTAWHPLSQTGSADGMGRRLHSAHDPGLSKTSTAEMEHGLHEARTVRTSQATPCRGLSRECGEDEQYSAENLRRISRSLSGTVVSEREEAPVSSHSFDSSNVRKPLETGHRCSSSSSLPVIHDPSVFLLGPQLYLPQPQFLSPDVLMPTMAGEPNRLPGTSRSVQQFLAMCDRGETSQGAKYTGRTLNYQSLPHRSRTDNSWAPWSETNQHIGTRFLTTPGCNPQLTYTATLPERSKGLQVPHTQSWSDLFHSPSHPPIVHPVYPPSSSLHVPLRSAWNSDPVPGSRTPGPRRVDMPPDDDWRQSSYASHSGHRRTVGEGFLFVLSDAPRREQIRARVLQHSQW

O=C(CCl)N1CCC(=C(F)CO)C1
inactive: USP42 0.374 | USP46 0.0599 | USP47 0.0525 | USP48 0.0406 | USP5 0.108 | USP54 0.0848 | USP7 0.0769 | USP8 0.0438 | USP9X 0.0939 | UniProt O00487 0.129

Reference: the supplement of paper PMC11732987, “Enantioselective OTUD7B fragment discovery through chemoproteomics screening and high-throughput optimisation” (Communications Chemistry, 2025)
